Experimental data from PubChem BioAssay (NCI).
“And” between values parts separate entries of the source, which are not always exact repeats. Equal values may be shown once. Compounds without any hit were thinned out: in the full panel of roughly 83,000, 20% have a hit.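 For each line, cells grew in 96-well plates with the test compound present at a single concentration for 48 hours.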 The source made the active and inactive calls. How the source made its calls: active means growth percent below 10; inactive means the rest.

Key:
Assay in all cases: NCI-60 one-dose screen, 48 h (100 = growth as untreated, 0 = no growth, -100 = all killed)
Settings in all cases: 10 µM unless noted
[1] = tested on: SR leukemia
[2] = tested on: RPMI-8226 leukemia
[3] = tested on: OVCAR-8 ovarian
[4] = tested on: OVCAR-5 ovarian
[5] = tested on: OVCAR-4 ovarian
[6] = tested on: SK-OV-3 ovarian
[7] = tested on: IGROV1 ovarian
[8] = tested on: OVCAR-3 ovarian
[9] = tested on: HS 578T breast
[10] = tested on: NCI/ADR-RES ovarian
[11] = tested on: T-47D breast
[12] = tested on: BT-549 breast
[13] = tested on: MDA-MB-435 melanoma
[14] = tested on: SW-620 colon
[15] = tested on: MCF7 breast
[16] = tested on: HCT-116 colon
[17] = tested on: HCC-2998 colon
[18] = tested on: KM12 colon

Measured: growth

C=C(CN1CC=CCC1)[C@@H]1CC[C@]2(COC(C)=O)CC[C@]3(C)[C@H](CC[C@@H]4[C@@]5(C)CC[C@H](O)C(C)(C)[C@@H]5CC[C@]43C)[C@@H]12
inactive: [1] 90.4% | [2] 84.2% | [3] 96.1% | [4] 132% | [5] 92.2% | [6] 115% | [7] 112% | [8] 100% | [9] 103% | [10] 98.3% | [11] 78.7% | [12] 106% | [13] 99.2% | [14] 97.4% | [15] 90.4% | [16] 93.6% | [17] 112% | [18] 106%

CCOC(=O)C1=C(C)N=C2SC=C(c3ccc(F)cc3)N2[C@H]1c1cn(-c2ccccc2)nc1-c1ccc(Cl)cc1
inactive: [1] 88% | [2] 88.4% | [3] 92% | [4] 91.9% | [5] 102% | [6] 87.8% | [7] 96.7% | [8] 114% | [9] 101% | [10] 105% | [11] 79.6% | [12] 93.1% | [13] 94.4% | [14] 100% | [15] 87.2% | [16] 90% | [17] 105% | [18] 107%

CCN(CC)CC(=O)Nc1ccc2ncnc(Nc3ccc(Oc4cccc(F)c4)c(Cl)c3)c2c1
active: [1] 2.54%
inactive: [2] 27.6% | [3] 76.1% | [4] 80.8% | [5] 52.6% | [6] 22.4% | [7] 18% | [8] 52.7% | [9] 79.5% | [10] 69.6% | [11] 54.5% | [12] 78.5% | [13] 75% | [14] 67.6% | [15] 52.9% | [16] 64.7% | [17] 53.1% | [18] 51.5%

Cc1nc(Nc2ncc(C(=O)Nc3c(C)cccc3Cl)s2)cc(N2CCN(CCO)CC2)n1
40.8% (inactive) and -2.8% (active): [11]
24.2% (inactive) and -24.8% (active): [3]
40.7% (inactive) and 2.99% (active): [16]
active: [6] -7.55% and -25.8% | [7] -16.4% and -37% | [9] -8.57%
inactive: [1] 40.4% and 14.7% | [2] 92.8% and 61.1% | [4] 23.7% and 10.2% | [5] 52.8% and 44.8% | [8] 37.3% and 20.4% | [10] 45.8% and 23.7% | [12] 55.3% and 32.2% | [13] 62.6% and 27.1% | [14] 103% and 52.6% | [15] 66.1% and 54.4% | [17] 110% and 81% | [18] 81.3% and 28.1%

Clc1cccc(Nc2ncnc3ccc(-c4cncc(-n5cnnn5)c4)cc23)c1
active: [6] -4.88%
inactive: [1] 71.2% | [2] 35.5% | [3] 75.1% | [4] 65.2% | [5] 90.2% | [7] 26.1% | [8] 66.1% | [9] 67.2% | [10] 76.4% | [11] 44.8% | [12] 44.9% | [13] 89.8% | [14] 96.8% | [15] 67.7% | [16] 38.1% | [17] 93.6% | [18] 91.4%

Cc1ccc(NC(=O)N/C(N)=N/c2nc(=O)c3ccccc3s2)cc1
inactive: [1] 88.1% | [2] 101% | [3] 101% | [4] 102% | [5] 99.8% | [6] 94.5% | [7] 91.9% | [8] 100% | [9] 82.9% | [10] 110% | [11] 109% | [12] 86.4% | [13] 87.5% | [14] 92.7% | [15] 84.9% | [16] 94.1% | [17] 102% | [18] 103%

CCN(CC)CCOc1ccccc1C
inactive: [1] 111% | [2] 103% | [3] 102% | [4] 97.2% | [5] 111% | [6] 103% | [7] 109% | [8] 117% | [9] 119% | [10] 124% | [11] 98.3% | [12] 102% | [13] 106% | [14] 107% | [15] 100% | [16] 98.3% | [17] 107% | [18] 107%

CCOC(=O)CC1CSC(c2cccc(Cl)c2)=N1 (configuration not stated)
inactive: [1] 92% | [2] 104% | [3] 102% | [4] 113% | [5] 111% | [6] 103% | [7] 113% | [8] 107% | [9] 102% | [10] 96.4% | [11] 102% | [12] 111% | [13] 112% | [14] 108% | [15] 87.8% | [16] 97.2% | [17] 82.7% | [18] 108%

CCCCC#Cc1c(/C=C(\CCCC)SCC)n(C)c(=O)[nH]c1=O
inactive: [1] 93.4% | [2] 85.5% | [3] 76.8% | [4] 99.3% | [5] 90.7% | [6] 106% | [7] 73.6% | [8] 88.5% | [9] 95.9% | [10] 95.6% | [11] 84.4% | [12] 100% | [13] 104% | [14] 106% | [15] 48.5% | [16] 88.3% | [17] 104% | [18] 113%

NCCOCCOc1ccccc1
inactive: [1] 101% | [2] 88.7% | [3] 107% | [4] 104% | [5] 98% | [6] 112% | [7] 103% | [8] 106% | [9] 115% | [10] 102% | [11] 101% | [12] 106% | [13] 107% | [14] 102% | [15] 91.2% | [16] 99.4% | [17] 94.2% | [18] 105%

CNC(=O)c1cc(Oc2ccc3nc(NC(=O)Nc4ccc(C(F)(F)F)cc4)sc3c2)ccn1
inactive: [1] 70.6% | [2] 70.4% | [3] 48.5% | [4] 93.9% | [5] 37.7% | [6] 105% | [7] 70.9% | [8] 24% | [9] 30% | [10] 58.4% | [11] 44.8% | [12] 62.3% | [13] 40.9% | [14] 37.9% | [15] 42% | [17] 104% | [18] 65%
active: [16] 7.67%

COc1ccc(-c2nnc3n(C)c(=O)c4ccccc4n23)cc1O
active: [8] 0.325% | [13] -40.8%
inactive: [1] 21.4% | [2] 15.9% | [3] 25.2% | [4] 66% | [5] 53.6% | [6] 14.9% | [7] 55.7% | [9] 29.5% | [10] 15.5% | [11] 30.2% | [12] 41.4% | [14] 23.9% | [15] 18.2% | [16] 13.1% | [17] 33.7% | [18] 24.2%

Nc1nc(Nc2ccc(F)cc2)nn1C(=O)c1cc(Cl)ccc1Cl
inactive: [1] 37.5% | [2] 97.1% | [3] 68.4% | [4] 59.5% | [5] 92.8% | [6] 118% | [7] 62.6% | [8] 72.7% | [9] 56.1% | [10] 69.1% | [11] 84.9% | [12] 80% | [13] 88.8% | [14] 71.4% | [15] 48.8% | [16] 58.6% | [17] 86.3% | [18] 51.4%

COc1ccc2c(O)c(/C=C3\N=Nc4nc(C)ccc43)oc2c1CC1CCNCC1
active: [1] -27.5%
inactive: [2] 96.7% | [3] 68.4% | [4] 65% | [5] 74.2% | [6] 80.8% | [7] 60.8% | [8] 83.8% | [9] 57.9% | [10] 104% | [11] 89.5% | [12] 60.4% | [13] 42.7% | [14] 38.9% | [15] 67.3% | [16] 35.3% | [17] 78.1% | [18] 38.2%
